From PubChem BioAssay (NCATS)
Records with an inconclusive call do not appear. Entries that show only a call come without a potency. Active and inactive are the calls of the source. Unless noted, the rule behind the calls is not given here.

Molecular target: Alpha-galactosidase (Coffea arabica) (UniProt Q42656)
Sequence (Q42656 whole entry, looked up): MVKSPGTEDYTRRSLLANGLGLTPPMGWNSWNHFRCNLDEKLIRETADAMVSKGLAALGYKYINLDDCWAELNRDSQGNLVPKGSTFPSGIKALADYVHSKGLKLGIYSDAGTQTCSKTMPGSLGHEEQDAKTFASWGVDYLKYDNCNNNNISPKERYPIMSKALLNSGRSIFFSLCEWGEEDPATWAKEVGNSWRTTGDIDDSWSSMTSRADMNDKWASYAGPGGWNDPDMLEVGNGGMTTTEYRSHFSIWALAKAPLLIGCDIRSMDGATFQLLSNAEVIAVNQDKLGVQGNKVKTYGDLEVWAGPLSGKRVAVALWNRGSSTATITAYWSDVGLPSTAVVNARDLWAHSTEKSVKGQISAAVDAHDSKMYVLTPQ
Assay: Counterscreen for Glucocerebrosidase Inhibitors: qHTS Assay for Coffee Bean alpha-Galactosidase at pH 5.9 (AID 998; active = well fitted curve in the direction sought with a large enough effect; an effect the other way counts as inactive or inconclusive)
Conditions: coffee bean alpha-galactosidase enzyme assay; series mostly up to 76.9 µM
In short: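 Compounds were titrated from 0.7 nM to 77 uM against green coffee bean alpha-galactosidase (2 nM) using 80 uM fluorogenic 4-methylumbelliferyl substrate. After 20 min at room temperature, reactions were stopped at pH 10 and read by fluorescence.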
In the case of `O=C1c2ccccc2-c2n[nH]c3cccc1c23`, the outcome is reported as “inactive”.
With `O=c1[nH]c2cc(Cl)c(Cl)cc2[nH]c1=O` the outcome was “inactive”.
With `C=CCn1c(=O)c2c(nc(-c3ccc(S(=O)(=O)O)cc3)n2C)n(C)c1=O` the outcome was “inactive”.

Tested on: not listed separately
Assay: Validation screen for inhibitors of Lassa infection (AID 463096; calls by dose curve)
Conditions: Lassa virus infection, cell-based; series mostly up to 46.1 µM
In the case of `O=C1c2c(O)cc(O)cc2OC(c2ccc(O)c(O)c2)C1O` (stereo not given), the Potency is reported as “inactive”.
In the case of `CN(C)C(=O)/N=N/C(=O)N(C)C`, the Potency is reported as “inactive”.
With `O=c1[nH]c2cc(Cl)c(Cl)cc2[nH]c1=O` the Potency was “inactive”.
With `C=CCn1c(=O)c2c(nc(-c3ccc(S(=O)(=O)O)cc3)n2C)n(C)c1=O` the Potency was “inactive”.

Tested on: not listed separately
Assay: Inducers of the Endoplasmic Reticulum Stress Response (ERSR) in human glioma: Validation (AID 504836; active = well fitted curve in the direction sought with a large enough effect; an effect the other way counts as inactive or inconclusive)
Conditions: human glioma cells, ER stress response reporter; series mostly up to 38.3 µM
In short: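 ERSR induction read as luciferase luminescence (Bright-Glo, 10 min at room temperature) in stably transfected human U87-MG glioma cells exposed to compounds for 16 h, using GRP78 as sensor.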
In the case of `N=c1ccn2c(n1)O[C@H]1[C@H](O)[C@@H](CO)O[C@H]12`, the outcome is reported as “inactive”.
With `CN(C)C(=O)/N=N/C(=O)N(C)C` the outcome was “inactive”.
For `O=C1c2ccccc2-c2n[nH]c3cccc1c23`, the outcome was “inactive”.
In the case of `O=c1[nH]c2cc(Cl)c(Cl)cc2[nH]c1=O`, the outcome is reported as “inactive”.
In the case of `C=CCn1c(=O)c2c(nc(-c3ccc(S(=O)(=O)O)cc3)n2C)n(C)c1=O`, the outcome is reported as “inactive”.
With `O=c1[nH]c(=O)n([C@H]2C[C@@H](O)[C@@H](CO)O2)cc1C=CBr` the outcome was “inactive”.
For `OC[C@H]1O[C@@H](n2cnc3c(NC4CCCC4)ncnc32)[C@H](O)[C@@H]1O`, the outcome was “inactive”.

Tested on: not listed separately
Assay: qHTS profiling of the MIPE4 collection as inhibitors of Plasmodium falciparum (3D7) proliferation (AID 743344)
Conditions: P. falciparum 3D7 in erythrocytes, SYBR Green DNA fluorescence, 72 h; at 28.5 µM (top of the series) unless noted
In short: (§1)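 Erythrocytes infected with P. falciparum (0.3% parasitemia, 2.5% hematocrit) incubated with compounds 72 h at 37 C, 5% CO2. Lysis with saponin/Triton buffer containing SYBR Green I, overnight at room temperature in the dark; DNA fluorescence (485/535 nm) normalised to 0.29 uM artemisinin and DMSO.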
`CC(C)C(C)C=CC(C)C1CCC2C3=CC=C4CC(O)CCC4(C)C3CCC21C` (stereo not given) showed a parasite growth, % of DMSO control of 96.2%.
For `CC1(C)CC(O)CC(C)(C)N1[O]`, the parasite growth, % of DMSO control was 99.3%.
With `O=c1[nH]c(=O)n([C@H]2C[C@@H](O)[C@@H](CO)O2)cc1C=CBr` the parasite growth, % of DMSO control was 139%.
In the case of `C[C@H](CCC(=O)O)[C@H]1CC[C@H]2[C@H]3[C@@H](CC[C@]12C)[C@@]1(C)CC[C@@H](O)C[C@H]1C[C@@H]3O`, the parasite growth, % of DMSO control is reported as 8.82%.

Tested on: not listed separately
Assay: qHTS profiling of the MIPE4 collection as inhibitors of Plasmodium falciparum (DD2) proliferation (AID 743345)
Conditions: P. falciparum Dd2 in erythrocytes, SYBR Green DNA, 72 h; at 28.5 µM (top of the series) unless noted
In short: as §1
Work on `CC=C(C)C(=O)O[C@H]1C(C)=C[C@]23C(=O)[C@@H](C=C(CO)[C@@H](O)[C@]12O)[C@H]1[C@@H](C[C@H]3C)C1(C)C` yielded a parasite growth remaining, % of DMSO control (lower = more inhibition) of 78.2%.
Molecule `CC1(C)CC(O)CC(C)(C)N1[O]` has a parasite growth remaining, % of DMSO control (lower = more inhibition) of 97.3%.
Work on `O=c1[nH]c(=O)n([C@H]2C[C@@H](O)[C@@H](CO)O2)cc1C=CBr` yielded a parasite growth remaining, % of DMSO control (lower = more inhibition) of 118%.
`C[C@H](CCC(=O)O)[C@H]1CC[C@H]2[C@H]3[C@@H](CC[C@]12C)[C@@]1(C)CC[C@@H](O)C[C@H]1C[C@@H]3O` gave a parasite growth remaining, % of DMSO control (lower = more inhibition) of 12.3%.

Tested on: not listed separately
Assay: qHTS profiling of the MIPE4 collection as inhibitors of Plasmodium falciparum (DD2) proliferation (Rep 2) (AID 743346)
Conditions: P. falciparum Dd2 in erythrocytes, SYBR Green DNA, 72 h; at 28.5 µM (top of the series) unless noted
In short: as §1
Work on `CC1(C)CC(O)CC(C)(C)N1[O]` yielded a parasite growth, % of control (lower = inhibition) of 73%.
Work on `O=c1[nH]c(=O)n([C@H]2C[C@@H](O)[C@@H](CO)O2)cc1C=CBr` yielded a parasite growth, % of control (lower = inhibition) of 157%.
In the case of `C[C@H](CCC(=O)O)[C@H]1CC[C@H]2[C@H]3[C@@H](CC[C@]12C)[C@@]1(C)CC[C@@H](O)C[C@H]1C[C@@H]3O`, the parasite growth, % of control (lower = inhibition) is reported as 16.6%.
